# Results published in the OligoGym collection.
# Molecular target: PSMD14
# Assay: pooled miR-30 sensor sort-seq; sequence = guide strand
# Settings: shRNA
# Note: reference of the scale not given here.
row,Sequence,sensor-assay potency score (higher = more potent)
1,TTAGCAACATCTTCTGTTCCAG,0.0236
2,TTCTTCTACAGCCTTATTGTAA,-1.22
3,ATCTTCTTCTTCTACAGCCTTA,-0.913
4,TTAACATTTTTAACAGTGCCAG,-1.04
5,TACATCCACATGTTCCTCCAAA,-0.84

# Molecular target: PSMG3
# Assay: as above
# Settings: shRNA
row,Sequence,sensor-assay potency score (higher = more potent)
1,TTCCAGCTTCTTGAGACACAAA,-1.35
2,TCTTCTGCTTCGATATCACCAA,-0.805
3,TTTGTGGTGAGCACAGGCTTGC,-0.665
4,TTTTGTGGTGAGCACAGGCTTG,-0.949
5,TGAGACACAAACGCTACCAGGT,-0.363
6,TAAAAAAGAAATTTCCTCCTAC,0.923
7,TTGAGACACAAACGCTACCAGG,-0.891
8,TTCTCAAACACAAGCAACGATT,-1.54
9,AACGCTACCAGGTTCTTTGCAA,0.042
10,TCTGTTTCCAGCTTCTTGAGAC,0.0937
11,ATGGATGAGAGGCTCATCCTGC,-1.3
12,TTGTCCTTCACGGCCACGGCGA,-1.48
